This passage reports outcome and Potency results from PubChem BioAssay (NCATS).

Results filed as inconclusive are left out. Calls of active or inactive are those of the source. Calls follow the shape of the dose curve; as a rule, active = well fitted curve in the direction sought with a large enough effect; inconclusive = small, poorly fitted or top-dose-only effect, or another doubt; inactive = no such curve, though single readings can be large; an effect the other way counts as inactive or inconclusive.

Assay [1] in a line: KB-3-1 Cancer Cell Toxicity qHTS against the NCATS CANVASS Library (AID 1347366). Also: nearly all actives have a fitted effect of over 75% in size. The note with it: KB-3-1 viability, CellTiter-Glo luminescence, 72 h; at 46.1 µM (top of the series). In a few lines:
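KB-3-1 cells (500/well) in DMEM with 10% FBS were exposed to compounds for 72 h at 37C. Viability was read by CellTiter-Glo luminescence.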

A short description of assay [2]: qHTS for ATAD5 Agonist screened against the NCATS CANVASS Library (AID 1347367).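 Also: luciferase reporter driven by ATAD5 which rises upon DNA damage.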 In a few lines: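 Luciferase reporter under ATAD5 control, stably integrated in HEK293T cells (2000/well). Compounds (11 points) incubated 16 h at 37C; viability read first by CellTiter-Fluor, then luminescence reporting ATAD5 activation. MMS positive control.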
Background: qHTS replaces the single test concentration by a dilution series.

Assay [3] is described as follows: MCF7 Cancer Cell Toxicity qHTS against the NCATS CANVASS Library (AID 1347369). In outline:
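MCF7 cells (500/well) were exposed 72 h at 37 °C to compounds in an 11-point series. Viability was read as ATP content by CellTiterGlo luminescence.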

Assay [4] can be described thus: qHTS for ATAD5 Antagonist screened against the NCATS CANVASS Library (AID 1347370).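 Also: HEK293T cells carrying an ATAD5 luciferase reporter co-treated with 10 µM 5-fluorouridine; nearly all actives have a fitted effect of over 65% in size.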 In a few lines:
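HEK293T cells with a stably integrated ATAD5-controlled luciferase reporter were exposed to compounds (11-pt) alongside 10 uM 5-fluorouridine as ATAD5 stabilizer for 16hr at 37C. Viability was read by CellTiter-Fluor fluorescence, then ATAD5 by luminescence.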

A short description of assay [5]: J3T Cancer Cell Toxicity qHTS against the NCATS CANVASS Library (AID 1347371).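 Also: J3T is a canine glioma cancer cell line seeded at 500 cells per well.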 In outline: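 J3T dog glioma cells (500 cells/well) were exposed to compounds in an 11-point series for 72 hr at 37C, 5% CO2. Cytotoxicity was read as ATP content by CellTiterGlo luminescence.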
Assay [6] has as its target Nuclear receptor subfamily 1 group I member 3 (Homo sapiens) (UniProt Q14994). The assay is described as follows: qHTS for Constitutive Androstane Receptor (CAR) Antagonist screened against the NCATS CANVASS Library (AID 1347372).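 Also: cells stimulated with 50 nM CITCO agonist so inhibition reflects antagonism.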 In a few lines: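 HepG2 cells stably carrying hCAR and a CYP2B6-2.2kb luciferase reporter were exposed to compounds plus 50 nM CITCO for 24hr at 37C. CAR activity was read by ONE-Glo luminescence, with viability measured first by CellTiter-Fluor.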

Assay [7] has the same target. The assay is described as follows: qHTS for Constitutive Androstane Receptor (CAR) Agonist screened against the NCATS CANVASS Library (AID 1347373).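 Also: every well also contained 1.5 µM PK11195 alongside the test compound.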 In outline:
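HepG2 cells stably expressing hCAR and a CYP2B6-2.2kb luciferase reporter were treated for 24hr at 37C with compounds (11-point qHTS) in the presence of 1.5uM PK11195. Reporter activation was read by ONE-Glo luminescence.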

Assay [8] in a line: qHTS for Hypoxia signaling pathway (HIF-1) antagonists against the NCATS CANVASS Library (AID 1347374).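 Also: HRE-bla ME-180 cells stimulated with cobalt chloride to stabilize HIF-1alpha; nearly all actives have a fitted effect of over 60% in size.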 In a few lines: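 HRE-bla ME-180 cells (2,000/well, 0.5% dialyzed FBS) were pre-incubated 5 h, then given an 11-point compound series plus CoCl2 (60 uM solution as added) for 17 h at 37C. CCF4 β-lactamase read (ex 405, em 460/530 nm) after 2 h at RT.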
The nature of assay [9]: qHTS for Hypoxia signaling pathway (HIF-1) agonists against the NCATS CANVASS Library (AID 1347375). In outline:
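HRE-bla ME-180 cells (beta-lactamase reporter under hypoxia responsive element) in 0.5% dialyzed FBS medium, 5 h at 37C, then compound 17 h, 11-point qHTS series. CCF4-AM FRET substrate 2 h RT; 460/530 nm emission read.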

Assay [10] is described as follows: qHTS for H2AX Agonists against the NCATS CANVASS Library (AID 1347378). In a few lines:
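CHO-K1 cells (1000/well, overnight at 37C) exposed to compounds at several concentrations for 3 hr at 37C, 0.76% DMSO final. Lysates read by TR-FRET (phospho-H2AX S139 Eu-cryptate antibody / H2AX-d2 antibody) after 24 hr at room temperature; 665/615 nm ratio.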

Assay [11] can be described thus: qHTS for Inflammasome Signaling Inhibitors: IL-1-beta AlphaLISA screen against the NCATS CANVASS Library (AID 1347379).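 Also: human THP-1 cells primed with LPS then triggered with ATP; secreted IL-1B measured as AlphaLISA emission at 615 nm; lower signal means less IL-1B release which is the wanted effect.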 In a few lines:
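Human THP-1 cells were pretreated 1 hr at 37 °C with compounds (up to 57.5 uM final), then stimulated with LPS (250 ng/mL final) and ATP (1.25 mM final). Secreted IL-1B was read by AlphaLISA after 16 hr.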

Assay [12] can be described thus: qHTS for Antimalaria activity screened against the NCATS CANVASS Library (AID 1347380).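 Also: Plasmodium falciparum strain Dd2 asexual parasites grown in red blood cells; nearly all actives have a fitted effect of over 40% in size.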 In a few lines:
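P. falciparum Dd2-infected RBCs (2.5% hematocrit final, 0.3% parasitemia) in Albumax II RPMI were exposed to compounds in an 11-point qHTS series for 72 h at 37C under 5% O2/5% CO2, then lysed with SYBR Green.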

Assay [13] is described as follows: Inflammasome Signaling qHTS Counterscreen: IL-1-beta AlphaLISA counterscreen against the NCATS CANVASS Library (AID 1347381).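 Also: cell-free check with purified IL-1β in medium and no THP-1 cells.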 In outline:
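To flag interference with the AlphaLISA read-out, a known amount of purified IL-1-beta (4 pg) replaced cell supernatant. Detection used anti-IL-1-beta acceptor beads, biotinylated antibody and streptavidin donor beads at room temperature.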

The nature of assay [14]: Cytotoxicity qHTS for assessment of Hepg2 cells membrane integrity screened against the NCATS CANVASS Library (AID 1347387). In outline: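 HepG2 cells (2000/well) attached overnight at 37C, then received compounds in an 11-point series at 0.59 nM - 46 uM final for 5 hr. LDH release was detected fluorometrically (ex 560/em 590 nm) with CytoTox-ONE reagent after 10 min at room temperature.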

Assay [15] is described as follows: qHTS assay for small molecule disruptors of mitochondrial membrane potential screened against the NCATS CANVASS Library (AID 1347389). Also: potency is read from the fitted curve at half-maximal effect; nearly all actives have a fitted effect of over 60% in size. To be noted: HepG2 mitochondrial membrane potential, m-MPI red/green ratio, 1.5 h. In a few lines:
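HepG2 cells (2,000/well) were plated overnight at 37C, exposed to compound for 1 hr at 37C/5% CO2, then loaded with Mito-MPS dye for 30 min. Depolarization was read as a drop in red (590 nm) to green (535 nm) fluorescence ratio.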

Assay [16] can be described thus: SDT Cancer Cell Toxicity qHTS against the NCATS CANVASS Library (AID 1347365).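 Also: SDT canine glioma cells 500 per well in 1536 well plates; nearly all actives have a fitted effect of over 60% in size.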 In a few lines: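 SDT canine glioma cells (500 cells/well) were exposed to compounds in an 11-point series for 72 hr at 37C, 5% CO2; viability was read as ATP content by CellTiterGlo luminescence.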
The nature of assay [17]: G06 Cancer Cell Toxicity qHTS against the NCATS CANVASS Library (AID 1347368). Also: nearly all actives have a fitted effect of over 60% in size. In outline:
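G06 dog glioma cells seeded at 500 cells/well were exposed to compounds (11-point qHTS series) for 72 hr at 37C, 5% CO2; viability read as ATP content by CellTiterGlo luminescence.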

Assay [18] in a line: 10-beta competent E. coli microbial cell viability qHTS against the NCATS CANVASS Library (AID 1347376). In outline: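 10-beta competent E. coli (0.9 OD culture diluted to 0.2 OD) exposed to compounds in an 11-point qHTS series, incubated overnight at 37C, 5% CO2. Viability read as ATP by BacTiter-Glo luminescence after 20 min at room temperature.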
A short description of assay [19]: DH5-alpha competent E. coli microbial cell viability qHTS against the NCATS CANVASS Library (AID 1347377). In a few lines:
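DH5-alpha E. coli suspension (0.9 OD culture diluted to 0.2 OD) exposed to compounds in an 11-point series, overnight at 37C, 5% CO2. Viability read as ATP by BacTiter-Glo luminescence after 20 min at room temperature.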

The nature of assay [20]: qHTS for Activators of p53 Stress Response Pathway screened against the NCATS CANVASS Library (AID 1347388). In a few lines: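 p53RE-bla HCT-116 cells (4000/well) were plated 5 h at 37C, exposed to compounds for 16 h at 37C over an 11-point concentration series, then loaded with CCF4 for 2 h at room temperature; 460/530 nm emission ratio read.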

Sequence of Nuclear receptor subfamily 1 group I member 3 (Homo sapiens) (Q14994 whole entry, looked up): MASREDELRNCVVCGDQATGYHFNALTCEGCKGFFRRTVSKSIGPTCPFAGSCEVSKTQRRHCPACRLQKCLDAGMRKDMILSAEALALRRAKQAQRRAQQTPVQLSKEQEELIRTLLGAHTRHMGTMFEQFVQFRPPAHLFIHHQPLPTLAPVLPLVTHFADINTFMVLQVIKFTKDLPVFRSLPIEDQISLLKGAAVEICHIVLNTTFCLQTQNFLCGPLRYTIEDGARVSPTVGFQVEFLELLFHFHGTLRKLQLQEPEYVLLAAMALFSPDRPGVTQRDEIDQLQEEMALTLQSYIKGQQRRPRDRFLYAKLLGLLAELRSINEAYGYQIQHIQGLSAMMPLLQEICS

On to `O=c1c(O)c(-c2ccc(O)c(O)c2)oc2cc(O)ccc12`, for which the outcome in assay [1], in [2], in assay [3], in [4], in assay [5] and in assay [6] was inactive. Moreover, the outcome in [7], in [8], in [9], in [10], in [11] and in assay [12] was inactive. For the same molecule, the call in assay [13] and in [14] was inactive. In assay [15], the Potency was 23.4 µM (active).

`C=C(C)[C@@H]1CC[C@]2(C(=O)O)CC[C@]3(C)[C@H](CC[C@@H]4[C@@]5(C)CC[C@H](O)C(C)(C)[C@@H]5CC[C@]43C)[C@@H]12`: the call in assay [16], in [2], in assay [17], in assay [3], in assay [4] and in assay [5] was inactive. Also, the molecule was classed as inactive in [6], in assay [7], in assay [9], in assay [18], in assay [19] and in assay [10]. Also, the outcome in assay [11], in [13], in assay [14] and in [20] was inactive. For the same molecule, the Potency in assay [15] is 18.6 µM (active).
